Source: PubChem BioAssay (NCI)
The panel holds about 83,000 compounds, 20% with a hit somewhere; the sample as a whole holds those more often.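 Single-dose data. Exposure time 48 hours. Values below 10 considered active.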 Values without a mark were called inactive. Activity calls are given as the source filed them.

Tests used:
Assay in all cases: NCI-60 one-dose screen, 48 h (100 = growth as untreated, 0 = no growth, -100 = all killed)
Details in all cases: 10 µM unless noted
T-47D breast = tested on: T-47D breast
BT-549 breast = tested on: BT-549 breast
MDA-MB-435 melanoma = tested on: MDA-MB-435 melanoma
SW-620 colon = tested on: SW-620 colon
MCF7 breast = tested on: MCF7 breast
HCT-116 colon = tested on: HCT-116 colon
HCC-2998 colon = tested on: HCC-2998 colon
KM12 colon = tested on: KM12 colon

| Structure (SMILES) | growth (T-47D breast) | growth (BT-549 breast) | growth (MDA-MB-435 melanoma) | growth (SW-620 colon) | growth (MCF7 breast) | growth (HCT-116 colon) | growth (HCC-2998 colon) | growth (KM12 colon) |
| --- | --- | --- | --- | --- | --- | --- | --- | --- |
| Cc1ccc(C2=C/C(=C/c3ccc(Br)cc3)C(=O)N2CCc2ccc(S(N)(=O)=O)cc2)cc1 | 75.9% | 98.1% | 101% | 103% | 88.5% | 95.2% | 105% | – |
| CCCCOC(=O)c1c(C)[nH]c(/C=C2\N=C(c3ccc[nH]3)C=C2OC)c1C | -46.1% (active) | 14.9% | -51.1% (active) | 11.6% | -44.2% (active) | -76.1% (active) | -28.1% (active) | – |
| CCCCCn1c(C)cc(/C=C\c2ccc3cc(C)ccc3[n+]2C)c1C | -49.1% (active) | -29.9% (active) | -90.2% (active) | -35.9% (active) | -18.2% (active) | -34.4% (active) | -70.1% (active) | – |
| COc1ccc(C2CC(c3ccc4ccccc4c3)=NN2c2nc(O)c(C3=c4cc(OC)ccc4=NC3=O)s2)cc1 (configuration not stated) | -72.7% (active) | -19.8% (active) | -59.5% (active) | -42% (active) | -29.4% (active) | -64.5% (active) | -70.4% (active) | – |
| c1ccc(-c2nnc(-c3c[nH]c4ncccc34)s2)cc1 | 40.5% | 95.3% | 94.8% | 104% | 54.1% | 91% | 111% | 93.2% |
| NC(=S)Cc1ccccc1 | 101% | 110% | 97.7% | 102% | 91% | 104% | 107% | – |
| Nn1c(Nc2ccc(S(=O)(=O)Nc3ncccn3)cc2)nnc(/C=C/c2c(O)ccc3ccccc23)c1=O | 70.9% | 101% | 95.2% | 94% | 76.6% | 89.9% | 114% | 82.9% |
| O=[N+]([O-])c1cc([N+](=O)[O-])c(NN=C(c2ccc(O)cc2)c2ccc(O)cc2)cc1Cl | -50.4% (active) | -11.6% (active) | -62.1% (active) | -75% (active) | -65.4% (active) | -91.1% (active) | -93.5% (active) | -77.7% (active) |
| CC1(C)C(=O)/C(=C\c2ccco2)C[C@]2(C)[C@H]3CC=C4[C@@H]5C[C@](C)(C(=O)O)CC[C@]5(C)CC[C@@]4(C)[C@]3(C)CC[C@@H]12 | -8.17% [100 µM] (active) | -62.6% [100 µM] (active) | -75.1% [100 µM] (active) | -63.6% [100 µM] (active) | -43.1% [100 µM] (active) | -67% [100 µM] (active) | -90.1% [100 µM] (active) | -77.5% [100 µM] (active) |
| CCCCCCCCN(CCCCCCCC)CC(O)c1ccc(Cl)c(C)c1Cl (configuration not stated) | 75.9% | 117% | 91.4% | 44.5% | 90.4% | 63.5% | 85.3% | 79.6% |
| Nc1cc(NN=C(c2ccc(O)cc2)c2ccc(O)cc2)c([N+](=O)[O-])cc1[N+](=O)[O-] | -55.9% (active) | 102% | 96.5% | 101% | -60.5% (active) | -61.8% (active) | -97.6% (active) | 71.5% |
| CSc1nc2c(c(=O)n1C)C1(C(=O)N(Cc3ccccc3)c3ccccc31)c1c(nc(SC)n(C)c1=O)N2 | 63.7% | 104% | 107% | 94.3% | 82.6% | 93% | 99.6% | 87.9% |
| C#CCNC(=O)CC[C@@H](C)[C@H]1CC[C@H]2[C@@H]3CC[C@@H]4CC(=O)CC[C@]4(C)[C@H]3CC[C@]12C | 4.15% [100 µM] (active) | -60% [100 µM] (active) | -39.7% [100 µM] (active) | -58.2% [100 µM] (active) | -6.31% [100 µM] (active) | -1.19% [100 µM] (active) | 0.203% [100 µM] (active) | -26.6% [100 µM] (active) |
| Cn1cc(-c2noc(C(=O)c3cn(C)c4ncc(Br)cc34)n2)c2ccccc21 | 99.7% | 98% | 99.9% | 96.5% | 90.5% | 99.6% | 108% | 96.7% |
| CCN(CC)c1ccc2cc(C(Nc3ccc(Br)c(C(F)(F)F)c3)c3nnnn3C(C)(C)C)c(=O)oc2c1 (configuration not stated) | 64.2% | 97.3% | 99.4% | 98.7% | 73.8% | 93.5% | 106% | 102% |
| C#C[C@]1(O)CC[C@H]2[C@@H]3CC=C4c5nc(Nc6ccccn6)sc5CC[C@]4(C)[C@H]3CC[C@@]21C | 10.1% | -27.6% (active) | -32% (active) | -24.9% (active) | 7.94% (active) | 4.49% (active) | 34.5% | -32.3% (active) |
| C[C@]12CCc3nc(Nc4ccccc4)sc3C1=CC[C@@H]1[C@@H]2CC[C@]2(C)/C(=N/NC(N)=S)CC[C@@H]12 | 9.46% (active) | 35.4% | 30.8% | 18.2% | 24.3% | -46.2% (active) | 84.9% | 33.5% |
| N#Cc1c(Cl)nc(SCC2CO2)nc1-c1ccccc1 (configuration not stated) | 97.3% | 81.4% | 110% | 111% | 83.9% | 88.8% | 111% | 110% |
| O=C1CC(c2ccccc2)Cc2nc3ccc(Cl)cc3cc21 (configuration not stated) | 75.5% | 4.62% (active) | -38.6% (active) | 23% | 54% | 5.45% (active) | 5.28% (active) | 1.73% (active) |
| COC(=O)c1cc2c(=O)[nH]cc3c2c(n1)CCC3 | 91.9% | 108% | 119% | 103% | 94.1% | 106% | 88.4% | 106% |
| Cc1cc(NN=C(c2ccc(O)cc2)c2ccc(O)cc2)c([N+](=O)[O-])cc1[N+](=O)[O-] | 33.1% | 90.8% | 47.5% | 71.4% | 32% | 28.6% | 61.9% | 37.7% |
| C=CCc1nc2ccccc2s1 | 75.5% | 101% | 116% | 98.9% | 40.6% | 104% | 114% | 107% |
| CC(C)CCSc1nc(N)nc2nc[nH]c12 | 89.1% | 140% | 116% | 113% | 96.1% | 92.9% | 101% | 92.6% |
| CCOC(=O)n1cc(C2=C(c3ccc(OC)c(OC)c3)COC2=O)c2ccccc21 | 48.8% | 0.425% (active) | -18.4% (active) | 26.5% | 14.9% | 4.07% (active) | 19.2% | 2.26% (active) |
| COc1ccc2nc3ccccc3c(NCCNCCO)c2c1 | 4.93% (active) | 8.11% (active) | -53.8% (active) | -18.3% (active) | 2.08% (active) | -36.5% (active) | -72.5% (active) | -30.5% (active) |
| CC[C@]12C=CCN3CC[C@@]4(c5ccc(OC)cc5N(C)[C@H]4[C@@](O)(C(=O)OC)[C@@H]1OC(=O)CCC(=O)N[C@H](Cc1c[nH]c4ccccc14)C(=O)OC)[C@@H]32 | -29.3% [100 µM] (active) | -16.5% [100 µM] (active) | -60.6% [100 µM] (active) | -50.6% [100 µM] (active) | -43.3% [100 µM] (active) | 3.55% [100 µM] (active) | -43.3% [100 µM] (active) | -35.1% [100 µM] (active) |
| COc1ccc(/C=C/C=C\C(=O)c2ccc(-n3ccnc3)cc2)cc1 | 58.1% | 50% | 92.8% | 98.4% | 79.5% | -76.2% (active) | 99.9% | 92.8% |
| CCOc1cccc2c(NC(C)CCCN(CC)CC)c(C)cnc12 (configuration not stated) | 115% | 99.8% | 101% | 96.6% | 97.7% | 93.4% | 115% | 99.1% |
| C=C(C)[C@@H]1CC[C@]2(C(=O)OC)CC[C@]3(C)[C@H](CC[C@@H]4[C@@](C)(CCc5nn[nH]n5)[C@H](C(=C)C)CC[C@]43C)[C@@H]12 | -5.51% [100 µM] (active) | -12.1% [100 µM] (active) | -54% [100 µM] (active) | -19.6% [100 µM] (active) | 5.06% [100 µM] (active) | -21.5% [100 µM] (active) | -53.5% [100 µM] (active) | -43.7% [100 µM] (active) |
